Results filed as inconclusive are left out. Where a call stands in place of a potency, no number is given. Active and inactive are the calls of the source. Calls come from the whole dose curve; as a rule, active = well fitted inhibition curve with a large enough effect; inconclusive = small, poorly fitted or top-dose-only effect; inactive = no such curve, though single readings can be large or run the other way.
Molecular target: Cytochrome P450 3A7 (Homo sapiens) (UniProt P24462)
Assay: Cytochrome P450 family 3 subfamily A member 7 (CYP3A7) small molecule antagonists: luciferase biochemical qHTS assay (AID 1963596); note: nearly all actives have a fitted effect of over 40% in size
Conditions: P450-Glo CYP3A7 enzyme luminescence, 1 h; series mostly up to 57.4 µM
Outline: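 In this luminescent screen, enzyme and proluciferin substrate meet test compound for 10 min before NADPH regeneration solution drives a 1 h room-temperature reaction; detection reagent halts turnover and luminescence is read 20 min later.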

Chain of Cytochrome P450 3A7 (Homo sapiens) (P24462 whole entry, looked up): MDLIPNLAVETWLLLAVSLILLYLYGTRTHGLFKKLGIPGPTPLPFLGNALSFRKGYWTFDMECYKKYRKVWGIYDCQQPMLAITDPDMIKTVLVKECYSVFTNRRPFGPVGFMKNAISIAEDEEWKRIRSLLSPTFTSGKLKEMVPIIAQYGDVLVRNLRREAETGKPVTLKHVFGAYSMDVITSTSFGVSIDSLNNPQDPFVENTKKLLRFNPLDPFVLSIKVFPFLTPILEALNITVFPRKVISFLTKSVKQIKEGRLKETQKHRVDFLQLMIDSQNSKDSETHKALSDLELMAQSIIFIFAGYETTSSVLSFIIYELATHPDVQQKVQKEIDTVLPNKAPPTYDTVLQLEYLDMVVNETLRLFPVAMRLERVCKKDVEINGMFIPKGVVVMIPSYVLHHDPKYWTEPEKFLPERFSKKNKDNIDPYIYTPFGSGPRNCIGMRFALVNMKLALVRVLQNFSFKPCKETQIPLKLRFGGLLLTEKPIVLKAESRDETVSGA

Row | Compound | Potency | activity change, negative = inhibition
1 | CO/N=C(/C(=O)N[C@@H]1C(=O)N2C(C(=O)O)=C(Cn3nnc(C)n3)CS[C@H]12)c1csc(N)n1 | inactive | 
2 | Oc1c(I)cc(Cl)c2cccnc12 | inactive | 
3 | CCOC(CN1CCN(CC(C)C(=O)c2ccccc2)CC1)c1ccccc1 (stereo not drawn) | inactive | 
4 | CCNCc1nc2c(N)nc3ccccc3c2n1CC(C)(C)O | inactive | 
5 | Oc1c(I)cc(I)c2cccnc12 | inactive | 
6 | O=C(NCC(=O)N1CC[C@H](NC2CCC(O)(c3ccc(-c4ncccn4)cn3)CC2)C1)c1cccc(C(F)(F)F)c1 (stereo partly drawn) | inactive | 
7 | CCOc1ccc(C(=O)OCCN(CC)CC)cc1 | inactive | 
8 | CNc1nc(C)nc(N[C@H]2CCC[C@@H](C(=O)NCc3ccc(C#N)cc3C(F)(F)F)C2)n1 | inactive | 
9 | O=c1[nH]c(=O)c2[nH]c(=O)[nH]c2[nH]1 |  | 3.23% [at 11.5 µM] (inactive)
10 | CC(C)N=C(N)/N=C(\N)Nc1ccc(Cl)cc1 | inactive | 
11 | O=C(O)Cc1ccc2c(c1)C(=O)c1ccccc1CO2 | inactive | 
12 | O=C(O)CCC(=O)OC[C@@H](NC(=O)C(Cl)Cl)[C@H](O)c1ccc([N+](=O)[O-])cc1 | inactive | 
13 | CN/C(=C\[N+](=O)[O-])NCCSCc1csc(CN(C)C)n1 | inactive | 
